The campaign covered roughly 110,000 compounds. About 420 (0.38%) were called active. The sample holds actives, similar compounds and a random draw of the others, so the mix is not that of the screen. No stated cut-off is given here; in the data, active means inhibition above about 30% (passing the limit was not always enough); inconclusive means no clear call, values can overlap the other calls.
System: RmlC (dTDP-4-dehydrorhamnose 3,5-epimerase) and RmlD (dTDP-4-dehydrorhamnose reductase), coupled enzyme assay
Experiment: RmlC and RmlD coupled enzyme inhibitors, primary screen, biochemical, 384-well, compound mixtures, retest (AID 1532)
Details: 384-well mixture HTS, at 5.5 µM, stronger effect = higher value
[1] = measured here: mean retest inhibition

Row | SMILES | inhibition | inhibition [1] [%]
1 | CC1(C)CC[C@]2(C(=O)O)CC[C@]3(C)C(=CCC4[C@@]5(C)CC[C@H](O)C(C)(C)C5[C@H](O)C[C@]43C)[C@@H]2C1 (stereo partly specified) | -10.3% (inactive) | –
2 | Cn1ccnc1-c1nnn(-c2ccc(F)cc2)n1 | -8.61% (inactive) | –
3 | O=c1c(-c2ccccc2)coc2cc(O)ccc12 | 44.3% (inactive) | 18
4 | CCC(C)[C@@H](C(=O)N1CCNCC1)n1cc(CCCCN)nn1 (stereo partly specified) | -10% (inactive) | –
5 | COc1ccc(CNC(=O)C2(CC3CC(c4ccccc4)=NO3)CCN(C(=O)c3cccc(O)c3)CC2)cc1 (stereo unspecified) | -4.7% (inactive) | –
6 | CC(=O)Nc1sc2c(c1C(c1cccc(F)c1)N1CCN(CCO)CC1)CCCC2 (stereo unspecified) | -13.5% (inactive) | –
7 | O=c1oc2cc(O)ccc2cc1-c1ccc(F)cc1 | 136% (active) | 118
8 | C/C=C\C=C\C(=O)N1CC2(CC(c3cccc(NC(=O)/C(C)=C\C)c3)=NO2)C[C@H]1C(N)=O (stereo partly specified) | -0.91% (inactive) | –
9 | O=C(NC1CC1)C1=C[C@H](c2c[nH]c3ccccc23)C[C@H](OCc2ccc(CO)cc2)O1 | 7.9% (inactive) | –
10 | CC1(C)C=C2[C@H]3CC[C@@H]4[C@@]5(C)CCC(=O)C(C)(C)[C@@H]5CC[C@@]4(C)[C@]3(C)CC[C@@]2(C(=O)O)CC1 | 9.38% (inactive) | –
11 | CCO[C@H]1OC(C(=O)N2CCN(Cc3ccccc3)CC2)=C[C@@H](c2cn(C(C)=O)c3ccccc23)[C@@H]1CCCO | 77% (inactive) | 8.54
12 | C#CCOCCOCCOCCNc1nc(N2CCN(C(=O)[C@H](CCC(=O)O)n3cc(C(N)CO)nn3)CC2)nc(N2CCN(C(=O)[C@H](CCCCN)n3cc(C(N)[C@H](C)CC)nn3)CC2)n1 (stereo partly specified) | 2.59% (inactive) | –
13 | CCOC(=O)c1ccccc1NC(=O)c1c(N)n(C)c(=O)[nH]c1=O | 7.68% (inactive) | –
14 | CC(C)(C)OC(=O)NCCCC1=CC2=CC(=O)C(C)(OC(=O)c3ccco3)C(=O)C2=CO1 (stereo unspecified) | -13.3% (inactive) | –
15 | C#CCOCCOCCOCCNc1nc(N2CCN(C(=O)C([C@@H](C)CC)n3cc(C(N)COC(=O)C(F)(F)F)nn3)CC2)nc(N2CCN(C(=O)[C@H](Cc3ccc(O)cc3)n3cc(C(N)[C@H](C)CC)nn3)CC2)n1 (stereo partly specified) | -15.9% (inactive) | –
16 | CCCC(=O)Nc1cccc(-c2cn3ccsc3n2)c1 | 3.46% (inactive) | –
17 | CCC(=O)Nc1cccc(C2=NOC3(C2)C[C@@H](C(N)=O)N(C(=O)c2cc([N+](=O)[O-])cc([N+](=O)[O-])c2C)C3)c1 (stereo partly specified) | 4.35% (inactive) | –
18 | COc1ccc(-c2cc3ccc(OCc4nn[nH]n4)cc3oc2=O)cc1 | 94.2% (inactive) | 82.7

Row | SMILES | inhibition | inhibition [1] [%]
19 | N#CCc1c(C#N)c(N)nc(N2CCCC2)c1C#N | 14.6% (inactive) | –
20 | NC(N)=NCCCc1cn(CC(=O)N2CCNCC2)nn1 | -8.74% (inactive) | –
21 | CNC(=O)c1[nH]cnc1C(=O)N[C@@H](CC(C)C)C(=O)OCc1ccccc1 | 1.9% (inactive) | –
22 | CNC(=O)c1[nH]cnc1C(=O)N[C@@H](CC(C)C)C(=O)OC(C)(C)C | -13.2% (inactive) | –
23 | COC(=O)Nc1c(C)n(C)n(-c2ccccc2)c1=O | 3.72% (inactive) | –
24 | CN(Cc1ccccc1)C(=O)COc1ccccc1 | -9.33% (inactive) | –
25 | CC(=O)Nc1ccc(-c2cn3cccnc3n2)cc1 | 102% (active) | 156
26 | C#CCCOC(=O)N1C2=NC(C(=O)OC)=C(C(=O)OC)[C@@H]3N(C)c4ccc(OC)cc4[C@]23C[C@H]1C(=O)OC | -9.08% (inactive) | –
27 | COC(C[C@@H](O)[C@H](C)[C@H](O)COCc1ccccc1)OC | 2.05% (inactive) | –
28 | CC(C)CC(CO)N1CCN(C(=O)c2ccc(Cl)cc2Cl)CCC1=O (stereo unspecified) | -11.9% (inactive) | –
29 | C=CCOC(=O)C1=C[C@H](c2ccc(Br)cc2)C[C@H](OCCCCO)O1 | – | 3.33
30 | Cc1nc(C(=O)Nc2ccc(Cl)cc2)sc1C1(C)CC(c2ccccc2)=NO1 (stereo unspecified) | 7.11% (inactive) | –
31 | COC(C/C=C/C(=O)[C@@H](C)OCc1ccccc1)OC | 9.13% (inactive) | –
32 | Cc1ccc(NC(=O)N2CCSc3ccccc32)cc1 | -8.05% (inactive) | –
33 | C[C@@H]1CC[C@]2(O[C@@H](CCO)C[C@H](O)[C@H]2O)O1 | -20.2% (inactive) | –
34 | COc1ccc(C(CC(=O)N2CCN(c3ccccc3)CC2)c2c(O)cc(OC)cc2OC)cc1 (stereo unspecified) | 0.73% (inactive) | –
35 | CN1CCCc2cc(C#N)c(=O)[nH]c21 | 48.2% (active) | 113

— PubChem BioAssay AID1532 (PCMD, 2009)
